{"source": "ChEMBL document CHEMBL3988442", "about": "“University of Dundee, Small-Polar-MMV Screening Library” (2021)", "note": "The whole screen tested about 48,000 compounds, of which about 13,000 (27%) showed an effect of 50% or more. Some of the results follow.", "data": [{"tested_on": "Wolbachia pipientis", "experiment": "Anti-Wolbachia Cell-Based Screen", "format": "functional", "parameters": "scale not given: in the data most compounds retested in dose-response had high values", "details": "5 µM", "units": {"Percent Effect": "%"}, "values": [{"smiles": "CCc1ccc(CN(C)Cc2nc(-c3cnccn3)no2)nc1", "Percent Effect": 12.77}, {"smiles": "Cc1nn(C)cc1C(=O)N1CCC(CSc2ccccc2)C1", "note": "(centres undefined)", "Percent Effect": -5}, {"smiles": "Cc1[nH]c(=O)[nH]c(=O)c1CN1CCCC(CCc2ccccc2)C1", "note": "(centres undefined)", "Percent Effect": -19.89}, {"smiles": "COC(=O)c1cccc(CN(C)C(C)c2ccccn2)c1", "note": "(centres undefined)", "Percent Effect": 109}, {"smiles": "CC1CCN(C(=O)CN(Cc2ccco2)C2CC2)CC1", "Percent Effect": 16.65}, {"smiles": "CC(C)CNC[C@H]1O[C@H](Cc2cc(-c3ccccn3)on2)CC[C@@H]1O", "Percent Effect": -6.166}, {"smiles": "CCc1c(C)nn(CCNC(=O)C2CCCN(C(=O)N(C)C)C2)c1C", "note": "(centres undefined)", "Percent Effect": -3.279}, {"smiles": "CC(C)c1cc(C(=O)N2CCN(Cc3ccc(C#N)cc3)CC2)n[nH]1", "Percent Effect": 1.28}, {"smiles": "CO[C@@H]1CCN(C(=O)Cc2ccc(F)cc2)[C@@H]1Cc1cccnc1.O=C(O)C(F)(F)F", "Percent Effect": 111.8}, {"smiles": "CCN1CCN2CCCN(S(=O)(=O)c3ccc(S(C)(=O)=O)cc3)C2C1=O", "note": "(centres undefined)", "Percent Effect": 10.86}, {"smiles": "COc1ccc(OC)c(C2CCN(C(=O)C3CCS(=O)(=O)CC3)C2)c1", "note": "(centres undefined)", "Percent Effect": -1.419}, {"smiles": "CCN(CC)C1CCN(C(=O)NCc2nncn2CC)CC1", "Percent Effect": 7.856}, {"smiles": "Cc1ccc(NS(=O)(=O)c2cnn(Cc3ccccc3)c2)c(C(=O)O)c1", "Percent Effect": 100.3}, {"smiles": "CN(CCO)Cc1nnc(C2CCN(C(=O)c3cccn3C)CC2)n1C", "Percent Effect": -1.148}, {"smiles": "COc1ccccc1CNCCc1cccc(C(N)=O)c1", "Percent Effect": -10.3}, {"smiles": "COc1ccc(S(N)(=O)=O)cc1C(=O)N(C)Cc1cc(C)on1", "Percent Effect": 5.855}, {"smiles": "O=C(O)C(F)(F)F.O=C(O)C(F)(F)F.c1cnc(N2CCCC3(CN(CC4CCOCC4)CCO3)C2)cn1", "note": "(centres undefined)", "Percent Effect": -4.594}, {"smiles": "CC1N(C)C(=O)COC12CCN(Cc1ccsc1)CC2.O=C(O)C(F)(F)F", "note": "(centres undefined)", "Percent Effect": -20.67}, {"smiles": "CC(C)c1nnc(CN2CCN(C(C)c3nc(C4CC4)no3)CC2)o1", "note": "(centres undefined)", "Percent Effect": 138.5}, {"smiles": "CN(C)C(=O)c1cc(-c2ccccc2)[nH]n1", "Percent Effect": 125.1}, {"smiles": "CC1(C)CC(CC(=O)N2CC(C)(C)[C@@](C)(O)C2)CC(C)(C)N1", "Percent Effect": -10.88}, {"smiles": "CC(C)Nc1nc2c(c(N(C)C)n1)CCN(C(=O)c1cc[nH]n1)CC2", "Percent Effect": -2.807}, {"smiles": "CCOc1ccc(-c2cc(=O)n3c(n2)CCCCC3)cc1", "Percent Effect": 126.5}, {"smiles": "O=C(O)CC(O)(CC(=O)O)C(=O)O.c1cnc2[nH]nc(C3CCN(Cc4ccsc4)CC3)c2c1", "Percent Effect": 113.3}, {"smiles": "COc1ccc(-c2ccc(C(=O)NS(C)(=O)=O)c(F)c2)cc1", "Percent Effect": -4.531}, {"smiles": "CCn1nc(C)c(CCNC(=O)c2cccc(-n3cccn3)c2)c1C", "Percent Effect": -5.095}, {"smiles": "O=C(NCC1CCOC1)c1csc(Cc2ccccc2)n1", "note": "(centres undefined)", "Percent Effect": 5.242}, {"smiles": "COCC(=O)N[C@H](C)c1c(-c2ccc(OC)cc2)noc1C(=O)O", "Percent Effect": -10.1}, {"smiles": "CC(C)N(C)Cc1cn2c(n1)CN(C(=O)Cc1ccccc1)CC2.O=C(O)C(F)(F)F", "Percent Effect": 114}, {"smiles": "CO[C@H]1COCCN(C(=O)c2ccc(C#N)cc2)C1", "Percent Effect": 6.544}, {"smiles": "CCc1ccc(CCC(=O)N2CCOCC2c2ncon2)cc1", "note": "(centres undefined)", "Percent Effect": 5.794}, {"smiles": "Cc1nc(CN(C)S(=O)(=O)c2ccc(F)cc2Br)no1", "Percent Effect": -1.638}, {"smiles": "CCN(Cc1cnn(C)c1)S(=O)(=O)N1CCCC1c1ccco1", "note": "(centres undefined)", "Percent Effect": 12.89}, {"smiles": "Cc1cnc(C(=O)N2C[C@H]3CCCC(OCc4cccnc4)[C@H]3C2)cn1", "note": "(some centres undefined)", "Percent Effect": -8.577}, {"smiles": "Cn1cnc(S(=O)(=O)N2CCOCC2)c1Cl", "Percent Effect": -4.923}, {"smiles": "CC(C)Nc1nc2c(c(NC3CC3)n1)CN(C(=O)c1ccsc1)CC2", "Percent Effect": 4.633}, {"smiles": "CN(C)c1ncccc1CNC(=O)NCC(c1cccs1)N(C)C", "note": "(centres undefined)", "Percent Effect": 101.5}, {"smiles": "CC(C)(C)c1oc(C(N)=O)cc1CN1CCCCC1CN1CCOCC1", "note": "(centres undefined)", "Percent Effect": -21.84}, {"smiles": "CN(C)c1ccc(CC(=O)N2C[C@H](C3CC3)[C@@H](N)C2)cc1", "Percent Effect": -4.487}, {"smiles": "O=C(Nc1ccnc2ccnn12)c1ccc(N2CCC(O)CC2)cc1", "Percent Effect": 5.741}, {"smiles": "COc1ccc(Cl)cc1NCC(=O)NCCc1ccccn1", "Percent Effect": 3.443}, {"smiles": "O=C(c1ccno1)N1CCO[C@]2(CCC[C@@H]2COCc2ccncc2)C1", "Percent Effect": -0.3534}, {"smiles": "O=C(CCc1ccccn1)N1CCN(C(=O)CC2CCCCC2)CC1", "Percent Effect": -0.7864}, {"smiles": "O=C(Cc1ccccc1)C1CCCN(Cc2cncn2C2CCCC2)C1", "note": "(centres undefined)", "Percent Effect": -39.33}, {"smiles": "CS(=O)(=O)c1ccc(CNC(=O)N2CCC(c3ccccc3)CC2)cc1", "Percent Effect": -1.969}, {"smiles": "O=C(NCC1(O)CCSCC1)c1nccc2ccccc12", "Percent Effect": -4.929}, {"smiles": "CC(C)c1ncc2c(n1)CN(Cc1nc3c(F)cccc3[nH]1)CC2", "Percent Effect": -0.8884}, {"smiles": "COc1cccc(COCC(=O)N2CCCC(N3CCCC3)CC2)c1", "note": "(centres undefined)", "Percent Effect": -3.543}, {"smiles": "CNC(=O)C1CC(=O)N(c2cccc(F)c2)C1", "note": "(centres undefined)", "Percent Effect": -1.566}, {"smiles": "Cc1nccn1[C@@H]1CC[C@@H](NC(=O)CCCn2cccn2)[C@H]1O", "Percent Effect": 100.2}, {"smiles": "O=C1NCC(C(=O)Nc2ncc(Cc3ccccc3F)s2)N1", "note": "(centres undefined)", "Percent Effect": 80.55}, {"smiles": "CCCN1CCC(c2nc3ccc(NCc4cccnc4)cn3n2)CC1.O=C(O)C(F)(F)F.O=C(O)C(F)(F)F.O=C(O)C(F)(F)F", "Percent Effect": -17.81}, {"smiles": "Cc1nc(C)c(CC(=O)N2CCC(Oc3ccccc3)CC2)c(=O)[nH]1", "Percent Effect": 3.027}, {"smiles": "O=C(O)c1ccc(S(=O)(=O)Nc2cccc(CC(F)(F)F)c2)c(F)c1", "Percent Effect": -7.999}, {"smiles": "O=C([C@@H]1Cc2[nH]cnc2CN1C(=O)NC1CCCCC1)N1CCCC1", "Percent Effect": 6.906}, {"smiles": "Cc1cccnc1NC(=O)NC(C)Cn1cccn1", "note": "(centres undefined)", "Percent Effect": 2.456}, {"smiles": "CCc1ncc2c(n1)CN(C(=O)COC)C2", "Percent Effect": 5.323}, {"smiles": "c1ccc(OCC2CC3(CCN(Cc4ccncc4)CC3)CO2)nc1", "note": "(centres undefined)", "Percent Effect": 4.031}, {"smiles": "Cc1cc(CC(C)NC(=O)c2cccc(CC3CCNCC3)c2)[nH]n1", "note": "(centres undefined)", "Percent Effect": -1.026}, {"smiles": "CNC(=O)C(C)(C)N1CCC[C@H]1C(=O)NCCN(C)C.Cl", "Percent Effect": 11.97}, {"smiles": "CN(C)C(=O)CN1CCC2(COCc3cnc(-c4cccnc4)nc32)C1.O=C(O)C(F)(F)F.O=C(O)C(F)(F)F", "note": "(centres undefined)", "Percent Effect": 108.5}, {"smiles": "CC(C)CN(Cc1cnn(C)c1)C(=O)C1COc2ccccc2C1", "note": "(centres undefined)", "Percent Effect": -20.05}, {"smiles": "COc1ccccc1CN1CC(O)CN(C(=O)OCC(C)C)CC1=O", "note": "(centres undefined)", "Percent Effect": 126.7}, {"smiles": "O=C(CN1CCOC1=O)N1CC[C@@H](c2ccc3ccccc3c2)[C@H](O)C1", "Percent Effect": 1.475}, {"smiles": "CCCC(C)N(C)Cc1nnc(-c2ccco2)o1", "note": "(centres undefined)", "Percent Effect": -4.256}, {"smiles": "COCC(O)CN(C)c1ccnc2ccc(Cl)cc12", "note": "(centres undefined)", "Percent Effect": 99.68}, {"smiles": "CCOCCNC(=O)c1cccnc1Sc1cc(OC)ccc1OC", "Percent Effect": 152.7}, {"smiles": "Cc1ccc(C(=O)N2CCc3c(CNc4ncccn4)cncc3C2)o1.Cl", "Percent Effect": 96.21}, {"smiles": "O=C(C1CCC1)N1CCC(=O)N(C2CC2)Cc2cc(F)ccc21", "Percent Effect": 89.78}]}]}
